The values below come from PubChem BioAssay (EPA / NIEHS).

Records with an inconclusive call do not appear. Calls of active or inactive are those of the source. Rule for the calls: active = hit-call score of the fitted dose curve at least 0.9, where 1 is the maximum; inconclusive = response in the unintended direction; inactive = score below 0.9.

A short description of this experiment: Tanguay_ZF_120hpf_TR_legacy: (Legacy) Oregon State University Tanguay Lab 120 Hour Post-fertilization zebrafish Assay for Touch Response (AID 2283667). The procedure: Tanguay_ZF_120hpf_legacy is a whole embryo, multiplexed endpoint assay using zebrafish larvae exposed for 120 hours post fertilization on a 96-well plate.Tanguay_ZF_120hpf_TR_legacy is one of one assay component(s) measured or calculated from the Tanguay_ZF_120hpf_legacy assay. It is designed to make measurements of zebrafish development as detected with brightfield microscopy of developing zebrafish embryos.Data from the assay component Tanguay_ZF_120hpf_TR_legacy was analyzed into 1 assay endpoints. This assay endpoint, Tanguay_ZF_120hpf_TR_legacy, was analyzed in the positive analysis fitting direction relative to DMSO as the negative control and baseline of activity. Using a type of morphology reporter, gain-of-signal activity can be used to understand changes in developmentals as they relate to the whole embryo. To generalize the intended target to other relatable targets, this assay endpoint is annotated to the zebrafish development intended target family, where the subfamily is embryonic functional response.
Zebrafish husbandry: Tropical 5D wild-type adult zebrafish were housed in at an approximate density of 1000 per 100 gallon tank at the Sinnhuber Aquatic Research Laboratory, Oregon State University, Corvallis, OR. Each tank was kept at standard laboratory conditions of 28C on a 14-h light/10-h dark photoperiod in fish water consisting of reverse osmosis water supplemented with a commercially available salt (Instant Ocean). Spawning funnels were placed into the tanks the night prior, and embryos were collected and staged. […] Ten microliters of each row of dilution plate 2 was added to 2 exposure plates. The final DMSO concentration used was 0.64% (vol/vol). Thirty-two embryos were also exposed to 5uM trimethyltin chloride (positive control). Plates were sealed to prevent evaporation and foil covered to reduce light exposure and kept in a 28C incubator. Embryos were statically exposed until 120 hpf. At 24 hpf, embryos were assessed for photomotor response using a custom photomotor response analysis tool (PRAT) and for developmental toxicity endpoints (MO24: mortality at 24 hpf, DP: developmental progression, SM: spontaneous movement, and NC: notochord distortion). At 120 hpf, locomotor activity was measured using Viewpoint Zebralab and assessed for 18 endpoints. Zebrafish acquisition and analysis program (ZAAP), a custom program designed to inventory, acquire, and manage zebrafish data, was used to collect developmental endpoints as either present or absent (i.e., binary responses were recorded). If mortality occurred for an embryo (at either 24 or 120 hpf), the non-mortality endpoints were not measured.
As for `CC(C)(C)C(O)(CCc1ccc(Cl)cc1)Cn1cncn1` (stereo not given), the compound was classed as inactive.

Take `Cc1ccc(N)cc1`: the result was inactive. On to `COC(=O)c1ccccc1N`, for which the compound was classed as inactive. On the same count and under the same terms, the same measure for `CCOC(=O)[C@]1(c2ccccc2)Oc2ccccc2[C@@H]1N`: “inactive”; for `OCCCl`: “inactive”. For `c1ccc(C2CO2)cc1` (stereo not given), the compound was classed as inactive. In the case of `CCN(CC)N=O`, the result was inactive. For `CCC12COCN1COC2`, the outcome was inactive. Consider `Cc1ccc(N)c(N)c1`, for which the result was inactive. On the same count and under the same terms, the value for `CC(C)COC(=O)c1ccccc1C(=O)OCC(C)C` was “inactive”; that for `CC(C)(OOC(C)(C)c1ccccc1)c1ccccc1` was “inactive”; that for `Nc1ccc(N=Nc2ccccc2)cc1` was “inactive”. On the same count and under the same terms, the same measure for `C[N+](C)(C)CC1CO1` (stereo not given): “inactive”; for `OCCOCCO`: “inactive”; for `Cc1cccc(N)c1N`: “inactive”.

As for `Cc1cc(N=Nc2ccccc2C)ccc1N`, the AC50 (in general, the midpoint of the concentration-response curve, whichever way the signal moves) was 29.8 µM (active). Regarding `CO[C@@H]1[C@H](OC(=O)NC(=O)CCl)CC[C@]2(CO2)[C@H]1[C@@]1(C)O[C@@H]1CC=C(C)C`, the compound was called inactive.

Regarding `O=Cc1ccco1`, the outcome was inactive. Still for that read-out and setting: the same measure for `COP(=S)(OC)SCN1C(=O)c2ccccc2C1=O`: “inactive”; for `C1=Cc2cccc3cccc1c23`: “inactive”; for `CN(C)[C@@H]1C(=O)C(C(N)=O)=C(O)[C@@]2(O)C(=O)C3=C(O)c4c(O)cccc4[C@@](C)(O)[C@H]3C[C@@H]12`: “inactive”.

`CS(=O)(=O)NC(=O)c1cc(Oc2ccc(C(F)(F)F)cc2Cl)ccc1[N+](=O)[O-]`: the call was inactive. Turning to `ClC1=C(Cl)[C@]2(Cl)[C@H]3[C@H]([C@@H]4C=C[C@H]3C4)[C@@]1(Cl)C2(Cl)Cl`, the outcome was inactive.

As for `C=CCc1ccc2c(c1)OCO2`, the call was inactive.

In the case of `CC(C)(O)c1cnn2c(-c3ccc(F)c(-c4c(F)cccc4C#N)c3)cnc2n1`, the outcome was inactive. Same read-out and setting: the value for `Nc1cc(Cl)cc(C(=O)O)c1Cl` was “inactive”.

Turning to `CCCSC(=O)N(CCC)CCC`, the compound was classed as inactive. Take `CCOc1cccc(C2(N3CCN(c4ccccc4)CC3)CCC(C)CC2)c1` (stereo not given): the compound was called inactive. With `CCCCCCCCOC(=O)c1ccc(C(=O)OCCCCCCCC)c(C(=O)OCCCCCCCC)c1`, the compound was called inactive. The same measure, in the same setting: the same measure for `CC(O)CCO` (stereo not given): “inactive”. For `ClC1=C(Cl)C2(Cl)C3C(Cl)C=CC3C1(Cl)C2(Cl)Cl` (stereo not given), the call was inactive. The same measure, in the same setting: the value for `N#CC(Br)(Br)C(N)=O` was “inactive”; that for `c1ccc(NNc2ccccc2)cc1` was “inactive”.

Take `O=C(Nc1ccccc1)c1ccccc1I`: the call was inactive.

In the case of `Cc1ccc(N=C=O)cc1N=C=O`, the compound was classed as inactive. On to `C[C@]12C=CC3=C4CCC(=O)C=C4CC[C@H]3[C@@H]1CC[C@@H]2O`, for which the result was inactive. With `COC(=O)Nc1nc2ccccc2[nH]1`, the result was inactive. On to `CN(C)c1ccc(C(=O)c2ccc(N(C)C)cc2)cc1`, for which the AC50 is 43.3 µM (active). With `Cc1ccc([N+](=O)[O-])cc1`, the outcome was inactive.

Turning to `[As]#[In]`, the outcome was inactive.
